This is an account of results in the supplement of paper PMC3334620.

The full ranking holds about 33,000 sequences; the median of “E-score (-0.5 to 0.5)” is about -0.054, and the highest 2% start at about 0.35. Many of the other results were omitted from the sample, so the highest values are more common in it than they were.

This experiment addresses T1, Stb5 (UniProt P38699).
T1 sequence: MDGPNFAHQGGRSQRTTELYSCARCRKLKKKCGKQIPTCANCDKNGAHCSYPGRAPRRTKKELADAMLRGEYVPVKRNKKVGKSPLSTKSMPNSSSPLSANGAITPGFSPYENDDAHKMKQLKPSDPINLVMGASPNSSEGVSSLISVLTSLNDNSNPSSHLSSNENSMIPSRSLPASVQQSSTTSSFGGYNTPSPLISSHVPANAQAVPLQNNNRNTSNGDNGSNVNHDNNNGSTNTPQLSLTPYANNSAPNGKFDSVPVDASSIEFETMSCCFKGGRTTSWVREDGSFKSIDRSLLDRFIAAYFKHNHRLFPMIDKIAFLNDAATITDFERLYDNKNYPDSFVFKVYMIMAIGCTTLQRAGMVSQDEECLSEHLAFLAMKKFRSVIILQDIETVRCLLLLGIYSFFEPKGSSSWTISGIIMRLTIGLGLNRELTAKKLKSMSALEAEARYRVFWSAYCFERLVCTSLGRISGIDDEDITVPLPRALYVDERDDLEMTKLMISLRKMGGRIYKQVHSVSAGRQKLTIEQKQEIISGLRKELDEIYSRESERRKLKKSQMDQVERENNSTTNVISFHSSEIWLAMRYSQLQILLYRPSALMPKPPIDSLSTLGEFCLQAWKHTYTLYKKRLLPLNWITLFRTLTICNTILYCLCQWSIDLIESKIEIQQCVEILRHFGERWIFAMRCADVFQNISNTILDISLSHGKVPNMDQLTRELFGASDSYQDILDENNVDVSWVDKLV
The experiment in a line: PBM E-score (8-mer binding enrichment) (E-score (-0.5 to 0.5)); higher = stronger / more preferred TF binding. As to conditions: protein concentration: 200 nM; construct: GST-full length. Here is the method: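 Universal 'all 10-mer' protein binding microarrays (Agilent AMADID 015681) probed with GST-tagged S. cerevisiae TFs (full-length or DBD) made by in vitro transcription/translation (PURExpress), about 100-200 nM. Bound TF was detected with fluorescent anti-GST. Each ungapped 8-mer (which stands for itself and its reverse complement) is scored by the PBM enrichment score (E-score), a modified Wilcoxon-Mann-Whitney statistic from -0.5 to +0.5, computed with the Universal PBM Analysis Suite. Scale: above 0.35 generally sequence-specific binding.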
Regarding AGTCCGAA, the “PBM E-score” value was 0.299.
As for CGGCGCGA, the “PBM E-score” value amounted to 0.373.
In the case of AGGTTATA it was -0.0254.
In the case of CCGCCCGC it was 0.362; in that of AGCCGCTA, 0.173.
In the case of ACCTGATA it was 0.0218.
Regarding CTACTACC, the “PBM E-score” value amounted to 0.216.
In the case of CAACGCCG it was 0.318; in that of AGTACCCA, -0.101; in that of ACCGACGG, 0.42.
In the case of CCACTACG it was -0.0468.
In the case of ACGGACAT it was 0.41.
Take AATGCTGT: the “PBM E-score” value was -0.0756.
The result for CCGTATCA reads 0.145; that for ACGGGCAC, 0.105.
The result for GTCGCCGA reads 0.19.
Turning to ACACCTGT, the “PBM E-score” value is 0.0542.
In the case of AGCCCCGA it was 0.397; in that of CACCAGCG, -0.06; in that of AGGCATCC, -0.261.
In the case of ACACCGTC it was 0.424; in that of AGCCCGAC, 0.373.
Consider AGGCCGTG, for which the “PBM E-score” value came to 0.212.
The result for TACCCACA reads -0.228; that for AAATAGAT, 0.104; that for ACGATATG, -0.0261.
The result for ATGGCAAC reads -0.184.
With CCCCGCGG, the “PBM E-score” value turned out to be 0.349.
AACACCAG: the “PBM E-score” value is 0.011.
The result for ATGAACGA reads -0.0854; that for CAGTCCGA, 0.273.
In the case of AACCGTTC it was 0.128; in that of AGGTCCGC, 0.425; in that of CGCATTGC, -0.0359.
In the case of ATAGCCGA it was 0.216.
As to ACCACCAG, the “PBM E-score” value worked out at -0.148.
Take CACCGCGG: the “PBM E-score” value is 0.419.
The result for ACAGAATC reads -0.16.
On to GCAAAGGC, for which the “PBM E-score” value was 0.115.
In the case of ACTGGGGG it was -0.28; in that of CCGGTGCC, 0.328.
In the case of TCCGGACA it was 0.259; in that of TCCTCCGA, 0.157; in that of AATATCCG, 0.39.
In the case of GGTCCGAC it was 0.411.
As for AGCGGTCA, the “PBM E-score” value was 0.29.
ATGTCCTG: the “PBM E-score” value turned out to be -0.0717.
In the case of ATCGGCGA it was 0.272; in that of ATACACCG, 0.402.
For AGGCCACC, the “PBM E-score” value is -0.188.
As for CAGAATCC, the “PBM E-score” value was -0.0711.
The result for AACCTCCC reads -0.0946; that for GTTAACCA, -0.181; that for GCCGCTAC, 0.39.
In the case of GTACCGAA it was 0.145; in that of CGGCTCTA, 0.391.
In the case of CTGTCCGC it was 0.129.
CTCACCGC: the “PBM E-score” value was 0.164.
As for CGACCTAA, the “PBM E-score” value turned out to be 0.017.
As to ATCGGGGG, the “PBM E-score” value stood at 0.289.
Consider ACCAGCCC, for which the “PBM E-score” value is 0.211.
The result for CGTGTTAA reads -0.191; that for CATGTCCG, 0.273; that for AGGGCCCT, -0.173.
The result for CGCTCCGA reads 0.231; that for ACGTGCGA, -0.0649.
For the sequence AAGGCCCG, the “PBM E-score” value stood at 0.359.
The result for GGGACCCA reads -0.0663; that for CGTCCGGC, 0.275; that for CCCCCCGC, 0.068.
On to ATCACCTC, for which the “PBM E-score” value was 0.0381.
In the case of TACCGGCA it was 0.31.
In the case of CTATCACC it was 0.216; in that of CCCCTCAC, -0.231; in that of AACCCCCA, -0.0755.
In the case of ACCGACAC it was 0.361; in that of ACCCCGTC, 0.381.
CCGTCTCC: the “PBM E-score” value came out at 0.22.
The result for GAAGGCAA reads -0.234; that for AACCACCG, 0.406.
The result for CTTCGGGA reads 0.131; that for GCACCGCA, 0.361; that for AACCCCGT, 0.448.
In the case of ATAATGCG, the “PBM E-score” value is 0.0614.
With GTTCGATA, the “PBM E-score” value is -0.036.
Regarding AGTGGCGG, the “PBM E-score” value worked out at 0.292.
The result for AATCGGTC reads 0.234.
